Reference: PubChem BioAssay AID485347 (National Center for Advancing Translational Sciences (NCATS), 2010)
In all, about 340,000 compounds went through this assay and about 1,200 (0.35%) were called active.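 The calls were made as follows: active = potentiation over 3 SD above the plate norm (cut at about 30% in these data); inactive = the rest.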 What follows is part of a selection rich in actives, with near analogues and random picks from the rest.
Also: 0% is about no effect.

What follows are molecules tested against D(2) dopamine receptor (Homo sapiens) (UniProt P14416) (assay: HTS Assay for Positive Allosteric Modulators of the Human D2 Dopamine Receptor: Primary Screen for Potentiators). Details: HEK293 T-REx D2, calcium flux, EC20 dopamine potentiation; at 10 µM; stronger effect = higher value.
D(2) dopamine receptor (Homo sapiens), sequence (P14416 whole entry, looked up): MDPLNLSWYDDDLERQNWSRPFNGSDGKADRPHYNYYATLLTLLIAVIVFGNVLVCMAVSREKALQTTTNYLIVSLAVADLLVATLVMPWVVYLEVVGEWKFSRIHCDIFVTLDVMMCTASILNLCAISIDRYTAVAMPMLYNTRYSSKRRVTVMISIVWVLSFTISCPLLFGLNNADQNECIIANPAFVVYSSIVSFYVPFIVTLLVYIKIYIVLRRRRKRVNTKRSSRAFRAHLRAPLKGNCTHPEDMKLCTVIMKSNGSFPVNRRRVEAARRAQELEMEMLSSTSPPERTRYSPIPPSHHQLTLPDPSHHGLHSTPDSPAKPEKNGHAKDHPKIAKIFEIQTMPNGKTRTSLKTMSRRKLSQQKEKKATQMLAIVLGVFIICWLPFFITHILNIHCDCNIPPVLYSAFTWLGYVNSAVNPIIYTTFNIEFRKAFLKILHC
From the text: NIH Chemical Genomics Center [NCGC] NIH Molecular Libraries Probe Centers Network [MLPCN] MLPCN Grant: NS064831-01 Assay Submitter (PI): David Sibley Dopamine receptors (DARs) are involved in the etiology and/or therapy of a number of neuropsychiatric and endocrine disorders. For instance, all receptor-based antiparkinsonian drugs work via stimulating the D2 DAR subtype whereas all FDA-approved antipsychotic agents are antagonists of this receptor. […] There are three different types of allosteric modulators that we are seeking, two of which will stimulate or augment receptor signaling, allosteric agonists and potentiators, while the third, allosteric antagonists, will attenuate receptor signaling. The present primary screening assay measures compound potentiation of an EC20 dopamine response by tracking calcium flux in a […], inducible Hek293 Trex D2 cell line.
Freshly passaged cells are plated in 1536 well black, clear bottom plates at a density of 4000 cells/well in 3 ul of complete media containing 1x tetracycline inducer. After an overnight incubation at 30 C in 5% CO2, cells are loaded with 2 ul of the no wash Calcium Assay Kit (ABD Bioquest) and incubated at room temperature for 30 to 90 minutes. A 10 cycle (1 second/cycle) baseline measurement is taken and then the FDSS online 1536 pintool delivers 23 nl of compound library (as well as dopamine controls) to the plate. The plate is measured for kinetically at 1 cycle/sec for 180 seconds and is considered to be the agonist portion of the assay (eg, compounds which activate a positive calcium response during this portion are flagged as potential agonists). Following the 180 second read, 1 ul of an EC20 of dopamine is delivered by an onboard pipette head. Measurements are taken kinetically for an additional 180 seconds.
With `COc1ccccc1N1CCN(C(CNC(=O)Oc2ccccc2)c2cccnc2)CC1` (stereo not given) the potentiation was -0.508% (inactive). In the case of `O=C(NCC(c1cccnc1)N1CCN(c2ccccc2)CC1)Oc1ccccc1` (stereo not given), the potentiation is reported as 43.6% (active). With `Cc1cccc(Cn2cccc(C(=O)Nc3ccc4c(c3)OCCO4)c2=O)c1` the potentiation was -8.38% (inactive). For `COC(=O)C(c1ccccc1)N1CCCCCC1` (stereo not given), the potentiation was 5.6% (inactive). For `Cc1ccc(NC(=O)N(Cc2ccc3c(c2)OCO3)C2CCN(Cc3ccccc3)CC2)cc1F`, the potentiation was 2.88% (inactive).
